Rows were chosen to be rich in hits. Some 1.4% of all compounds tested hit in one or more screens of this group.
PrPC surface inh: reduces human prion protein on the cell surface; P04156; cell surface PrPC, TR-FRET read-out; inhibition, % at 13.8 µM; hit rate 0.43% among 370,000; AID 720596; in the data active means inhibition above about 24%; further: 0% = median of the test wells and 100% = reference compound wells
BH1578 lux ind: inducers of Vibrio cholerae quorum light production without autoinducers. V. cholerae BH1578 lux reporter, luminescence, 6 h. activation, % at 18.7 µM. hit rate 0.16% among 350,000; in the data active means activation mostly above about 9.7%, no sharp cut-off
FadD28 FP inh: blocks FadD28 binding to the bisubstrate probe; fluorescence polarization; inhibition, % at 12.5 µM; hit rate 0.22% among 360,000; AID 588549; in the data active means inhibition above about 8.5%, passing the limit was not always enough
PrP 5UTR inh: suppresses PrP 5' UTR mRNA reporter expression | hit rate 0.35% among 340,000 | AID 488862 | inhibition, % (concentration not given with the values) | cell-based PrP 5' UTR mRNA reporter, plate reader; in the data active means inhibition above about 52%; further: 0 = median of the neutral control wells
PriA SSB inh: blocks PriA binding to SSB C-terminal tail. hit rate 0.6% among 430,000. inhibition, % at 33 µM. AlphaScreen SSBct-PriA binding, biotinylated peptide; in the data active means inhibition mostly above about 37%, no sharp cut-off; inactive means mostly below about 20%;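 further: plate controls were negative control peptide for no effect and reference peptide for full effect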
PrPC confirm: confirmation of inhibitors of cell surface human prion protein. hit rate 65% among 1,500. cell surface PrPC level, TR-FRET. inhibition, % at 13.8 µM. AID 743200. shares compounds with PrPC surface inh; in the data active means inhibition above about 25%
LD9 tox: LD9 cell cytotoxicity, PrPc inhibitor counter-screen; shares compounds with PrPC surface inh; LD9 cells cytotoxicity, luminescence viability; inhibition, % at 13.8 µM; hit rate 29% among 1,500; AID 743201; in the data active means inhibition above about 9.5%
An asterisk follows results filed as active.

For CC[C@H](C)[C@@H]1NC(=O)[C@@H](CC(C)C)NC(=O)[C@H](C(C)C)NC(=O)[C@H]2CSSC[C@H](NC1=O)C(=O)N2 the results were PrPC surface inh 41*, FadD28 FP inh -1, PrPC confirm 47* and LD9 tox 99*.
`O=C(Nc1nc(-c2ccccn2)cs1)c1cccc(S(=O)(=O)N2CCOCC2)c1` gave PrPC surface inh 25*, BH1578 lux ind -5, FadD28 FP inh -1, PrP 5UTR inh 37, PriA SSB inh 81*, PrPC confirm 26* and LD9 tox 11*.
Screening CS(=O)(=O)c1nsc2nc(=O)c(C=C3C=Nc4ccccc43)c(N)n12 returned PriA SSB inh 16.
Cc1ccccc1OCCC(=O)Nc1ccc2c(C)cc(=O)oc2c1 was read as PrPC surface inh 38*, BH1578 lux ind 0, FadD28 FP inh -1, PrP 5UTR inh -29, PriA SSB inh -8, PrPC confirm 27* and LD9 tox -1.
For O=C(O)c1cncc2c1NCCC2 the results were PriA SSB inh -5.
`O=C(NNc1ccc(-c2csnn2)cc1)c1cc(Cl)cc(Cl)c1` gave PrPC surface inh 27*, BH1578 lux ind -1, FadD28 FP inh -1, PriA SSB inh 5, PrPC confirm 32* and LD9 tox -2.
Screening CN1CCC(N(C)c2ncnc3ccc(Br)cc23)CC1 returned PrPC surface inh 12, BH1578 lux ind -1, FadD28 FP inh -3, PrP 5UTR inh -19 and PriA SSB inh -18.
For c1ccc(-c2cc(NCCCn3ccnc3)n3ncc(-c4ccccc4)c3n2)cc1 the results were PriA SSB inh -13.
Screening FC(F)(F)c1ccc2c(c1)ncc1c(-c3ccccc3)nn(-c3ccc(Br)cc3)c12 returned PriA SSB inh -22.
`COc1ccc(NCC(=O)Nc2cc(S(=O)(=O)N3CCOCC3)ccc2N2CCOCC2)c(OC)c1` gave PrPC surface inh 25*, BH1578 lux ind 0, FadD28 FP inh -4, PrP 5UTR inh -26, PriA SSB inh 1, PrPC confirm 0 and LD9 tox 0.
For COc1ccc(Br)cc1CNC(=O)c1ccc2c(c1)N(C)CCS2 the results were PrPC surface inh 37*, BH1578 lux ind 1, FadD28 FP inh -3, PrP 5UTR inh -18, PriA SSB inh -5, PrPC confirm 51* and LD9 tox -1.
For CCOC(=S)NC(=O)c1sc2ccccc2c1Cl the results were PrPC surface inh 45*, BH1578 lux ind inactive, FadD28 FP inh -3, PriA SSB inh 0, PrPC confirm 34* and LD9 tox -6.
`CC(C)(C)CC(=O)Nc1nnc(C(F)(F)F)s1` gave PrPC surface inh 7, BH1578 lux ind -2, FadD28 FP inh 0, PrP 5UTR inh -20 and PriA SSB inh -6.
COC(=O)Cn1c(=NC(=O)CSCC(=O)NC2CCCCC2)sc2cc(OC)ccc21 was read as BH1578 lux ind 0, FadD28 FP inh -1, PrP 5UTR inh -14 and PriA SSB inh -8.
`Cc1ccccc1OCC(=O)Nc1ccc(Cc2ccncc2)cc1` gave PrPC surface inh 25*, BH1578 lux ind 0, FadD28 FP inh -4, PrP 5UTR inh -19, PriA SSB inh 0, PrPC confirm 9 and LD9 tox -2.
COc1cc([N+](=O)[O-])ccc1NC(=O)C=C(C)C was read as PriA SSB inh 0.
COc1ccccc1N1C[C@@H](c2nc3ccccc3n2Cc2ccccc2F)CC1=O was read as PriA SSB inh 4.
`CCOc1ccc(C(=O)Nc2ccc3[nH]ncc3c2)cc1` gave PrPC surface inh 33*, BH1578 lux ind inactive, FadD28 FP inh -1, PrP 5UTR inh -48, PriA SSB inh -10, PrPC confirm 7 and LD9 tox 1.
`CC(=O)c1ccc(N2CCN(C(=O)C3CN(c4nc5ccc(F)cc5s4)C3)CC2)cc1` gave PriA SSB inh 4.
Screening Cc1ccc(S(=O)(=O)NCc2ccc3c(c2)cc(C)n3C)cc1 returned PrPC surface inh 37*, BH1578 lux ind 0, FadD28 FP inh 2, PrP 5UTR inh -47, PriA SSB inh 26, PrPC confirm 6 and LD9 tox -4.
Screening Clc1ccc(SCc2cc(-c3ccccc3)on2)cc1 returned PrPC surface inh 3, BH1578 lux ind -1, FadD28 FP inh -3, PrP 5UTR inh -1 and PriA SSB inh -8.
`CC(C)NC(=S)n1cc(C(=O)c2cc(Cl)cc(Cl)c2O)cn1` gave PrPC surface inh 41*, BH1578 lux ind 0, FadD28 FP inh 1, PrP 5UTR inh -11, PriA SSB inh -5, PrPC confirm 10 and LD9 tox -3.
For CCN(CC)CC(C)(C)C(=O)/C=C/c1ccc(/C=C/C(=O)C(C)(C)CN(CC)CC)cc1 the results were PrPC surface inh 90*, BH1578 lux ind inactive, FadD28 FP inh -2, PrP 5UTR inh 46, PriA SSB inh -2, PrPC confirm 105* and LD9 tox 96*.
Screening COC(=O)CSc1nc(-c2ccccc2)nc2ccccc12 returned PrPC surface inh 106*, BH1578 lux ind 1, FadD28 FP inh -4, PrP 5UTR inh -16, PriA SSB inh -84, PrPC confirm 113* and LD9 tox -7.
`CN(C(=O)N1CCN(C(c2ccccc2)c2ccccc2)CC1)c1ccccc1` gave PriA SSB inh 6.
For CCOc1ccc(/C=C2\SC(=S)N(CC(=O)Nc3ncc(Cc4cccc(C(F)(F)F)c4)s3)C2=O)cc1 the results were PriA SSB inh 2.
CC(C)N1CCc2c(sc(NC(=O)c3ccc(S(=O)(=O)N4CCCCC4C)cc3)c2C(N)=O)C1 (stereo unspecified) was read as PrPC surface inh 43*, BH1578 lux ind 0, FadD28 FP inh -4, PrP 5UTR inh -2, PriA SSB inh 0, PrPC confirm -3 and LD9 tox 7.
`CCCN1CCCc2cc(CCNC(=O)c3cc(OC)cc(OC)c3)ccc21` gave PriA SSB inh 59.
O=C(Nc1nc(CCC(=O)N2CCN(c3ccccn3)CC2)cs1)c1ccccc1 was read as PriA SSB inh 1.
Screening COCCn1cc(NC(=O)Nc2cccc(C)c2C)c2ccccc21 returned PriA SSB inh 7.
Screening COc1cc(OC)cc(C(=O)NCc2ccc3c(c2)cc(C)n3C)c1 returned PrPC surface inh 56*, BH1578 lux ind inactive, FadD28 FP inh -19, PrP 5UTR inh -6, PriA SSB inh 25, PrPC confirm 1 and LD9 tox -4.

Source: PubChem (several laboratories)
